From PubChem BioAssay AID504840 (Johns Hopkins Ion Channel Center, 2011)
The whole screen tested about 1,500 compounds, of which about 890 (59%) were called active.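 How the source made its calls: active means inhibition of the choline-evoked signal at any tested dose together with a fitted dose-response curve; inactive means no inhibition at any dose or no curve.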 The set was probably picked from earlier hits. These entries were drawn from the full list. Entries with a potency or affinity are not part of this list.

target: High affinity choline transporter 1 (Homo sapiens) (UniProt Q9GZV3); assay: CHT inhibitors, dose response, cell-based, 5-point CRC, membrane potential dye (AID 504840); settings: HEK293-CHT, choline-induced depolarization, CHT with LV-to-AA double alanine mutation; series mostly up to 37 µM
Sequence (Q9GZV3 whole entry, looked up): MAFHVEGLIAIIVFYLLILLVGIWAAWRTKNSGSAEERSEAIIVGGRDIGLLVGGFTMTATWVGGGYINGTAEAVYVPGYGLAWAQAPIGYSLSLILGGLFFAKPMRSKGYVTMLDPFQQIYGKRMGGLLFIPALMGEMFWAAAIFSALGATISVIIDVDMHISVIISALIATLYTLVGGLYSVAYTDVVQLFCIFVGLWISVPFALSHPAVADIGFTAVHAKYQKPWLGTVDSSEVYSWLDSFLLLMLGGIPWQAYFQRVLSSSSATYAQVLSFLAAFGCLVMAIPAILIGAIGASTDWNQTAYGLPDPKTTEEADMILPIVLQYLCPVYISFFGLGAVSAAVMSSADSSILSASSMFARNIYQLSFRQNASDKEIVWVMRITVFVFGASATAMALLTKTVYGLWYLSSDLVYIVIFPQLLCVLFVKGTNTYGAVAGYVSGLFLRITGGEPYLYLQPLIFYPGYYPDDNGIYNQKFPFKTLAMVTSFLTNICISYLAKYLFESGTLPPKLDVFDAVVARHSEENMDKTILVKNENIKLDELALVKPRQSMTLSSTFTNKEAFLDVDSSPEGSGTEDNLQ

outcome, inactive:
O=C(Nc1cc([N+](=O)[O-])ccc1O)c1cccc([N+](=O)[O-])c1
Oc1ccc(-c2nc(-c3ccc(O)c(O)c3)cs2)cc1
Cc1cccc2sc(N(CCCN(C)C)C(=O)c3ccc(Cl)s3)nc12
Cc1oc(C(=O)O)cc1COc1ccc2c3c(c(=O)oc2c1C)CCC3
O=[N+]([O-])c1ccc(O)c(/C=N/NC2=NS(=O)(=O)c3ccccc32)c1
c1cc(Nc2ncnc3sccc23)cc(-c2nnc3n2CCCCC3)c1
O=c1c2cc(NC(=S)NC3CCCCC3)ccc2nc2n1CCCCC2
CCCn1c(=O)c2c(nc3n2CCCN3CCc2ccc(OC)c(OC)c2)n(C)c1=O
O=C(NNc1ccc(C(F)(F)F)cc1[N+](=O)[O-])c1ccc(NS(=O)(=O)c2ccc(F)cc2)cc1
O=C(NNc1nc(-c2ccccc2)cs1)c1ccc(F)cc1
O=C(NCc1nc(-c2ccccc2)cs1)c1ccccc1
C=CCNC(=O)c1onc(CSc2ccc(C(C)C)cc2)c1C(=O)O
CC(=O)C(Sc1nn(C)c(=S)s1)C(=O)Nc1ccccc1 (centres undefined)
CN1CCN(CCOCCOc2ccc(Br)cc2Cl)CC1
CCOc1cc(/C=C2\N=C(SC)SC2=O)cc([N+](=O)[O-])c1OC(C)=O
COC(=O)C(C)Sc1nc2c(c(=O)[nH]c(=O)n2C)n1CCC(C)C (centres undefined)
O=S(=O)(Nc1nc(-c2ccccc2)cs1)c1cccc(C(F)(F)F)c1
O=C(Nc1nc(-c2ccccc2)cs1)c1ccc(=O)[nH]c1
N#Cc1ccc(C2=NC(C(F)(F)F)(C(F)(F)F)c3c(n(Cc4ccco4)c(=O)[nH]c3=O)N2)cc1
O=C(Nc1ccc(S(=O)(=O)NC2=NCCCCC2)cc1)C1COc2ccccc2O1 (centres undefined)
O=C(CC1C(=O)NCCN1C(=O)Nc1ccccc1)Nc1cc(Cl)cc(Cl)c1 (centres undefined)
CCCCc1cc(=O)oc2cc(O)cc(O)c12
CN1CCN(CC(=O)Nc2nc(-c3c[nH]c4ccccc34)cs2)CC1
Nc1cc(N2CCCCCC2)c2nonc2c1[N+](=O)[O-]
O=C(NNc1ccc([N+](=O)[O-])cc1[N+](=O)[O-])c1ccco1
COc1ccc2c(c1)c(C(O)CN1CCC(Cc3ccccc3)CC1)c(C)n2C (centres undefined)
CC1(C)c2cc(Cl)ccc2-n2c1cc(O)c(-c1ccccc1)c2=O
CCCCCn1c(CCNC(=O)CCC)nc2ccccc21
CCOC(=O)c1c(CCl)nc2ccccc2c1C
Cc1occc1C(=O)NNC(=S)NC(=O)COc1ccc(Cl)cc1Cl
Cc1occc1C(=O)NNS(=O)(=O)c1ccc([N+](=O)[O-])cc1
O=C(O)c1ccccc1-c1ccccc1C(=O)Nc1ccc(-c2nc3cc(Cl)ccc3o2)cc1
Cc1cccc(N2CCN(C(=O)C3CCN(c4ncnc5c4nc4n5CCCCC4)CC3)CC2C)c1 (centres undefined)
CCn1c(SCC(=O)c2ccccc2)nnc1-c1cccs1
CCC(Sc1nnc(-c2ccc(C)c(Cl)c2)n1CC)C(=O)Nc1nccs1 (centres undefined)
Cc1c(O)ccc(/C(Cc2ccc3ccccc3n2)=N\N)c1O
C=CCNc1nc(SCC=C)nc2ccsc12
N#C/C(=C(/O)CCl)c1nc(-c2ccccc2)cs1
O=C(c1cccc(Oc2ccc([N+](=O)[O-])cc2Cl)c1)N1CCCCC1
COc1ccc(Nc2nc3ccccc3n2C)cc1
S=C(NCc1ccccn1)Nc1ccc(Cl)cc1Cl
O=C(Nc1ccc(Br)cc1Cl)Nn1cnnc1
O=C(NC1CCCCC1)C(c1ccc2ncccc2c1)N(Cc1ccc(F)cc1)C(=O)c1ccc2c(c1)OCCO2 (centres undefined)
COc1ccc(CN(C(=O)c2ccc3c(c2)OCCO3)C(C(=O)NC2CCCCC2)c2ccc3ncccc3c2)cc1 (centres undefined)
O=C(NCCc1ccc2c(c1)OCCO2)c1cc2ccccc2o1
COc1ccc(CN(C(=O)c2cccs2)C(C(=O)NC2CCCCC2)c2ccc3ncccc3c2)cc1 (centres undefined)
NC1=NC2(CCCCCC2)n2c(nc3ccccc32)N1
Cc1ccc(-c2csc3ncn(CC#N)c(=O)c23)cc1
CC1=C(C(=O)Nc2cccc(C(=O)NC3CCCC(C)C3C)c2)SCCO1 (centres undefined)
Cc1ccc(NNC(=O)c2cccs2)cc1Cl
Cc1ccc(Nc2cc(C(=O)NCCCN3CCOCC3)c3ccccc3n2)cc1C
CCNc1nc2[nH]c(=O)c3c(c2s1)OC(N)=C(C#N)C3c1ccc(C)cc1 (centres undefined)
Cc1noc(C)c1COC(=O)c1ccc(F)c(S(=O)(=O)N2CCCCC2)c1
CCc1nnc(NC(=O)c2cc(S(=O)(=O)N(CC)CC)ccc2Cl)s1
CC[N+]1(CC)CC2=Cc3c(ccc4ccccc34)CC2C1 (centres undefined)
O=C(CN1CCN(Cc2ccc(Cl)cc2)CC1)N1CCc2ccccc21
CCc1ccc(NCc2nc(-c3ccccc3)no2)cc1
Cc1ccc(-c2noc(CNc3ccccc3)n2)cc1
O=C(CCCN1C(=O)CSc2ncccc21)N1CCN(c2cccc(C(F)(F)F)c2)CC1
COC(=O)c1ccc(C(=O)N2CCCC(Nc3ccc(C(C)C)cc3)C2)nc1 (centres undefined)
CC(C)c1cc(C(=O)N2CCCC(CCC(=O)N3CCN(c4ccccn4)CC3)C2)no1 (centres undefined)
O=C(c1cc(COc2ccc(F)cc2Cl)on1)N1CCC(c2ccncc2)CC1
CCN(Cc1ccncc1)C(=O)c1cc(COc2c(C)cccc2C)on1
CC(C)n1cnc2c(N(C)c3cccc(Cl)c3)nc(N(CCO)CCO)nc21
N#C/C(=N\Nc1ccc([N+](=O)[O-])cc1)C(N)=S
N#C/C(=N\Nc1ccc(F)cc1)C(=O)C1CC1
CC(NC(=O)C1c2ccccc2Oc2ccccc21)C1CCCO1 (centres undefined)
CN(Cc1ccccc1)c1ccc(C(CC(N)=O)NC(=O)c2ccc(Br)cc2)cc1[N+](=O)[O-] (centres undefined)
O=C(O)c1ccc(N2C(=O)CSC2=S)cc1
